Records with an inconclusive call do not appear. Entries that show only a call come without a potency. Active and inactive are the calls of the source. Calls follow the shape of the full dose curve. Square brackets hold non-standard residues; d marks the D form. Peptide text beside a SMILES is read from it.
assay: Cytotoxicity counterscreen for inhibitors of SARS-CoV-2 cell entry (AID 1645845); details: cell viability (SARS-CoV-2 entry assay cells); series mostly up to 57.1 µM; also: nearly all actives have a fitted effect of over 50% in size
Summary of the method: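 ATP-content luminescence (ATPLite 1step, 15 min RT) read after 48 h compound exposure of Expi293F cells stably expressing human ACE2; normalized to cells-only wells and media-only wells.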
Potency is read from the fitted curve at half-maximal effect.

Q: Which Potency does the source give for `Cc1ccc(Nc2ncc3c(n2)N(C)C(=O)N(c2cc(NC(=O)c4cccc(C(F)(F)F)c4)ccc2C)C3)cn1` here?
A: inactive

Q: With `CN1CCN(c2nc(C3=C(c4c[nH]c5ccccc45)C(=O)NC3=O)c3ccccc3n2)CC1` as the molecule, how does the Potency read?
A: inactive

Q: For `CS(=O)(=O)c1ccc([C@@H](CC2CCCC2)C(=O)Nc2nccs2)cc1`, which Potency is on record?
A: inactive

Q: For `O=C(Nc1cccc(C(F)(F)F)c1)c1cccc2cc(Oc3cc(CO)ncn3)ccc12`, which Potency is on record?
A: inactive

Q: With `O=C(O)CC(C(=O)O)n1c(O)c(C2=c3cc(Br)ccc3=NC2=O)sc1=S` (stereo not given) as the molecule, how does the Potency read?
A: inactive

Q: With `CCCCCCCCCCCCCCCCOCCCOP(=O)(O)COC(CO)Cn1ccc(N)nc1=O` (stereo not given) as the molecule, how does the Potency read?
A: inactive

Q: Which Potency does the source give for `COc1ccc(-n2c(SCCCN3C(=O)c4cccc5cccc(c45)C3=O)nnc2-c2ccncc2)cc1` here?
A: inactive

Q: Which Potency does the source give for `COc1cc(OC)cc(N(CCNC(C)C)c2ccc3ncc(-c4cnn(C)c4)nc3c2)c1` here?
A: inactive

Q: Which Potency does the source give for `O=C(Nc1cnccc1Cl)N1CCN(Cc2ccc3c(c2)OC(F)(F)O3)CC1` here?
A: inactive

Q: Which Potency does the source give for `Fc1ccc(-c2nc(-c3ccccc3F)[nH]c2-c2ccncc2)cc1` here?
A: inactive

Q: For `CCn1c(=O)c(-c2ccc(-c3cncs3)cc2Cl)cc2cnc(Nc3ccc(N4CCN(C)CC4)cc3)nc21`, which Potency is on record?
A: inactive

Q: Which Potency does the source give for `CCOC(=O)C1=CCCCC1S(=O)(=O)Nc1ccc(F)cc1Cl` (stereo not given) here?
A: inactive

Q: With `CC(C)C[C@@H]1NC(=O)[C@@H](C(C)C)NC(=O)[C@@H]2CCCN2C(=O)[C@@H](CC(=O)O)NC(=O)[C@@H](Cc2c[nH]c3ccccc23)NC1=O` (cyclo(L[dW][dD]P[dV])) as the molecule, how does the Potency read?
A: inactive

Q: With `CN1CCN(c2ccc(-c3cccc(CN4CCOCC4)c3)cc2NC(=O)c2c[nH]c(=O)cc2C(F)(F)F)CC1` as the molecule, how does the Potency read?
A: inactive

Q: With `O=C(C[C@@H]1C/C=C\CCC(=O)O[C@H](c2ccccc2)CNC1=O)NCc1ccc(Cl)cc1` as the molecule, how does the Potency read?
A: inactive

Q: With `CCNC(=O)Nc1ccc(Oc2ncnc(N)c2/C=N/OC)cc1Cl` as the molecule, how does the Potency read?
A: inactive

Q: Which Potency does the source give for `Cc1cc(F)c(C(=O)Nc2cccc(-c3nncn3C(C)C)n2)cc1-n1cnc(C2CC2)c1` here?
A: 31.6 µM (active)

Q: Which Potency does the source give for `CC(C)NCCCn1c(Sc2cc(Cl)cc(Cl)c2)nc2c(N)ncnc21` here?
A: inactive

Q: For `CCCC1(CCC)CCC2(CCN(CCCN(CC)CC)C2)CC1`, which Potency is on record?
A: 7.08 µM (active)

Q: Which Potency does the source give for `COc1ccc2c(c1)C(c1ccc(F)cc1)=C(CN1CCCC1)CO2` here?
A: inactive

Q: For `COC(=O)N[C@@H](C)CNc1nccc(-c2cn(C(C)C)nc2-c2cc(Cl)cc(NS(C)(=O)=O)c2F)n1`, which Potency is on record?
A: inactive

Q: Which Potency does the source give for `O=C1OC(COc2ccccc2[N+](=O)[O-])CC1Cc1ccccc1` (stereo not given) here?
A: inactive

Q: With `Cc1cc(-c2cc(OC(=O)c3ccccc3)ccc2Cl)cc2nnc(Nc3ccc(OCCN4CCCC4)cc3)nc12` as the molecule, how does the Potency read?
A: inactive

Q: Which Potency does the source give for `COc1cc(N2CCC(N(C)C)CC2)ccc1Nc1ncc(Cl)c(Nc2ccccc2P(C)(C)=O)n1` here?
A: 15.8 µM (active)

Q: For `O=C(O)CC1CCC(c2ccc(-c3ccc(Nc4ccc(C(F)(F)F)nc4)cn3)cc2)CC1` (stereo not given), which Potency is on record?
A: inactive

Q: For `Cc1cc(C)cc(Oc2ccc(CNC(=O)[C@H](C)N)cc2C)c1`, which Potency is on record?
A: inactive

Q: For `COC(=O)N(CC(=O)O)Cc1cccc(OCc2nc(-c3ccc(Cl)cc3)oc2C)c1`, which Potency is on record?
A: inactive

Q: Which Potency does the source give for `CCC1CCCCN1C(=O)n1ncc(C(O)(c2ccccc2)c2ccccc2)n1` (stereo not given) here?
A: 11.2 µM (active)

Q: With `C/C=C/C/C=C/CCC(=O)[C@H]1O[C@H]1C(N)=O` as the molecule, how does the Potency read?
A: inactive

Q: For `CNC(=O)c1cc(Oc2ccc3nc(N[C@@H]4CCCC[C@H]4O)sc3c2)ccn1`, which Potency is on record?
A: inactive

Q: For `Cc1cc(N2CCOCC2)ccc1Nc1nc(NC2CCCCC2)c2[nH]cnc2n1`, which Potency is on record?
A: inactive

Q: Which Potency does the source give for `NC[C@@](O)(c1ccc(Cl)cc1)c1ccc(-c2cn[nH]c2)cc1` here?
A: 28.2 µM (active)

Q: For `CC(C)c1c(-c2ccccc2)nc2c(C#N)c[nH]n2c1=O`, which Potency is on record?
A: inactive

Q: Which Potency does the source give for `Cc1ccc(C(=O)Nc2ccc(Oc3cc4cnn(C)c4cc3-c3cn[nH]c3)c(F)c2)c(=O)n1-c1ccc(F)cc1` here?
A: inactive

Q: With `Cc1[nH]c(/C=C2\C(=O)Nc3ccccc32)c(C)c1CCC(=O)O` as the molecule, how does the Potency read?
A: inactive

Q: For `Cn1nccc1Nc1nccc(-c2cc3c(s2)C(C)(C)N(CCN2CCOCC2)C3=O)n1`, which Potency is on record?
A: inactive

Q: With `CC(/C=C/C(=O)NO)=C\[C@@H](C)C(=O)c1ccc(N(C)C)cc1` as the molecule, how does the Potency read?
A: 7.94 µM (active)

Q: With `Cc1ccc2cc(-c3c(C)ccc(C(=O)c4c(-c5ccccc5)n(C)n(-c5ccccc5)c4=O)c3N)ccc2n1` as the molecule, how does the Potency read?
A: inactive

Q: With `CO[C@H]1C[C@@H]2CC[C@@H](C)[C@@](O)(O2)C(=O)C(=O)N2CCCC[C@H]2C(=O)O[C@H]([C@H](C)C[C@@H]2CC[C@@H](OP(C)(C)=O)[C@H](OC)C2)CC(=O)[C@H](C)/C=C(\C)[C@@H](O)[C@@H](OC)C(=O)[C@H](C)C[C@H](C)/C=C/C=C/C=C/1C` as the molecule, how does the Potency read?
A: inactive

Q: Which Potency does the source give for `C[C@@H]1CC(=O)Nc2cccc(-c3ccc4c(c3)c(-c3cnn(C)c3)nn4C)c2N1` here?
A: inactive

Reference: PubChem BioAssay (NCATS)
